Tested on: Vero E6 infected with SARS-CoV-2
Assay: inhibition of SARS-CoV-2 cytopathic effect; higher = more antiviral protection, active = above 15
Settings: 48 h

Measured: inhibition of SARS-CoV-2 cytopathic effect

COC[C@H](C)Oc1cc(O[C@@H](C)Cc2ccccc2)cc(C(=O)Nc2ccc(C(=O)O)cn2)c1
inactive: 1 nM -1.62% | 8.33 nM 2.26% | 100 nM 1.23% | 833.33 nM -0.06% | 10000 nM 0.06%

COc1ccc(-c2ccc3c(N4CCOC[C@@H]4C)nc(N4CCOC[C@@H]4C)nc3n2)cc1CO
inactive: 1 nM -1.08% | 8.33 nM -2.46% | 100 nM -3.62% | 833.33 nM -4.35% | 10000 nM -6.56%

COc1cc2c(cc1Cc1cccc(Cl)c1F)c(=O)c(C(=O)O)cn2[C@H](CO)C(C)C [elvitegravir]
inactive: 1 nM 2.45% | 8.33 nM 1.56% | 100 nM 1.54% | 833.33 nM 1.67% | 10000 nM -6.71%

CC(C)=CCC[C@](C)(O[C@@H]1O[C@H](CO)[C@@H](O)[C@H](O)[C@H]1O)[C@H]1CC[C@]2(C)[C@@H]1[C@H](O)C[C@@H]1[C@@]3(C)CC[C@H](O[C@@H]4O[C@H](CO)[C@@H](O)[C@H](O)[C@H]4O[C@@H]4O[C@H](CO)[C@@H](O)[C@H](O)[C@H]4O)C(C)(C)[C@@H]3CC[C@]12C [ginsenoside-RD]
inactive: 1 nM -2.36% | 8.33 nM -1% | 100 nM 2.51% | 833.33 nM 0.27% | 10000 nM 0.18%

CC1COc2c(N3CCN(C)CC3)c(F)cc3c(=O)c(C(=O)O)cn1c23 (stereo not given) [ofloxacin]
inactive: 1 nM 1.97% | 8.33 nM 0.365% | 100 nM 0.065% | 833.33 nM -0.975% | 10000 nM 1.25%

CC(C)C(=O)Oc1ccc(CO)cc1[C@H](CCN(C(C)C)C(C)C)c1ccccc1 [fesoterodine]
inactive: 1 nM -1.73% | 8.33 nM -0.18% | 100 nM -0.25% | 833.33 nM -2.34% | 10000 nM 0.84%

Nc1ccn(C[C@@H](CO)OCP(=O)(O)O)c(=O)n1 [cidofovir]
inactive: 1 nM -0.38% | 8.33 nM 0.11% | 100 nM -1.45% | 833.33 nM -1.91% | 10000 nM -2.8%

COc1cc([S+](C)[O-])ccc1-c1nc2cccnc2[nH]1 (stereo not given) [sulmazole]
inactive: 1 nM -0.6% | 8.33 nM 3.93% | 100 nM 0.23% | 833.33 nM -1.34% | 10000 nM -0.68%

COC(=O)c1sccc1S(=O)(=O)Nc1ccc(Nc2ccccc2)cc1OC
inactive: 1 nM 2.58% | 8.33 nM 5.94% | 100 nM 2.5% | 833.33 nM 5.14% | 10000 nM 8.94%

O=c1c(O)c(-c2cc(O)c(O)c(O)c2)oc2cc(O)cc(O)c12 [myricetin]
inactive: 1 nM -0.44% | 8.33 nM 0.2% | 100 nM 3.15% | 833.33 nM 5.8% | 10000 nM 0.05%

Cc1nnc(NS(=O)(=O)c2ccc(N)cc2)s1 [sulfamethizole]
inactive: 1 nM 3.32% | 8.33 nM 0.33% | 100 nM 0.51% | 833.33 nM 1.2% | 10000 nM 3.18%

CCNC(=O)N1CCN(CCCC(c2ccc(F)cc2)c2ccc(F)cc2)CC1 [amperozide]
inactive: 1 nM -5.99% | 8.33 nM -8.04% | 100 nM -8.94% | 833.33 nM -7.67% | 10000 nM -9.06%

COc1cccc(/C=N/N=C/c2cccc(OC)c2)c1
inactive: 1 nM -0.08% | 8.33 nM 2.48% | 100 nM -2.17% | 833.33 nM -0.34% | 10000 nM 0.47%

C#Cc1cccc(Nc2ncnc3cc4c(cc23)OCCOCCOCCO4)c1 [icotinib]
inactive: 1 nM 1.1% | 8.33 nM 0.11% | 100 nM -1.65% | 833.33 nM -2.37% | 10000 nM -5.92%

O=S(=O)(c1cccc2c(O)nccc12)N1CCCNCC1 [hydroxyfasudil]
inactive: 1 nM -1.12% | 8.33 nM -1.29% | 100 nM -1.81% | 833.33 nM -2.35% | 10000 nM -0.71%

Cc1ccccc1/N=N/c1ccc(NC(=O)c2ccnn2C)c(C)c1
inactive: 1 nM -1.46% | 8.33 nM 0.89% | 100 nM 1.16% | 833.33 nM 2.03% | 10000 nM 0.48%

C[C@@H]1CN(Cc2ncccn2)C[C@H]1c1nc2c(cnn2C2CCOCC2)c(=O)[nH]1
inactive: 1 nM -1.78% | 8.33 nM 1.47% | 100 nM -0.33% | 833.33 nM 1.24% | 10000 nM -2.82%

— the supplement of paper PMC13380429
